This passage reports Potency and outcome results from PubChem BioAssay (Tox21).

A short description of test [1]: qHTS assay to identify small molecule agonists of the vitamin D receptor (VDR) signaling pathway - cell viability counter screen (AID 743224). Also: nearly all actives have a fitted effect of over 50% in size. Also: potency is read from the fitted curve at half-maximal effect. Summed up: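 Cells: VDR-bla, 2,000/well, settled 4 h. Treatment: compounds in DMSO, 16 h, 37C/5% CO2. Readout: CellTiter-Glo luminescence after 30 min RT.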
The nature of test [2]: qHTS assay to identify small molecule antagonists of the vitamin D receptor (VDR) signaling pathway - cell viability counter screen (AID 743225). Also: nearly all actives have a fitted effect of over 50% in size. In a few lines: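 Parallel cytotoxicity test: VDR-UAS-bla HEK 293T, 3 nM (final) 1-alpha,25-dihydroxyvitamin D3 with test compound, 16 h, 37C. Endpoint is CellTiter-Glo luminescence in the same wells.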
Background: qHTS replaces the single test concentration by a dilution series.

Test [3] is described as follows: qHTS assay to identify small molecule agonists of the NFkB signaling pathway - cell viability counter screen (AID 1159515; calls by dose curve; also: series mostly up to about 61 µM; nearly all actives have a fitted effect of over 55% in size). Summed up: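 Cells are seeded (2,000 NFkB-bla ME-180 per well), rested overnight, and dosed with DMSO-dissolved compounds for 5 hr at 37 C. Viability is then read by CellTiter-Glo luminescence after 30 min at room temperature.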
Test [4] is described as follows: qHTS assay to identify small molecule agonists of the endoplasmic reticulum stress response signaling pathway (AID 1159516; active = well fitted activation curve with a large enough effect in the signal ratio in the repeat runs, not every such curve was filed as active; the % refers to the signal ratio). Summed up: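 Cells are seeded at 1,500 per well and incubated overnight. Compounds in DMSO are added for 5 hr at 37 C, then beta-lactamase FRET substrate for 2 hr at room temperature, and fluorescence at 460 and 530 nm is measured.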
Test [5] can be described thus: qHTS assay to identify small molecule agonists of the endoplasmic reticulum stress response signaling pathway - cell viability counter screen (AID 1159517; calls by dose curve;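 also: HeLa cells carrying an ER stress response element beta-lactamase reporter; series mostly up to about 61 µM; nearly all actives have a fitted effect of over 50% in size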). In a few lines: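 In parallel with the ESRE reporter read, cytotoxicity was scored by CellTiter-Glo luminescence (30 min, room temperature) on HeLa ESRE-bla cells dosed for 5 hr.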
Test [6] in a line: qHTS assay to identify small molecule antagonists of the retinoid-related orphan receptor gamma (ROR-gamma) signaling pathway - cell viability counter screen (AID 1159520). Also: nearly all actives have a fitted effect of over 50% in size. In a few lines: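 Tet-on ROR gamma CHO cells were given compounds for 2 hr, then doxycycline hyclate at 1 uM final, and incubated 16 hr at 37 C. Viability was measured as ATP content by CellTiter-Glo luminescence.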

Test [7] addresses Nuclear receptor ROR-gamma (Homo sapiens) (UniProt P51449). The experiment in a line: qHTS assay to identify small molecule antagonists of the retinoid-related orphan receptor gamma (ROR-gamma) signaling pathway (AID 1159521; also: nearly all actives have a fitted effect of over 50% in size; also: potency is read from the fitted curve at half-maximal effect). In a few lines: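 Decreased RORE-driven luciferase luminescence indicates antagonism. Tet-on RORγ CHO cells received compound, then 1 uM final doxycycline 2 h later; signal read after 16 h incubation.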

Test [8] is described as follows: qHTS assay to identify small molecule agonists of the AP-1 signaling pathway - cell viability counter screen (AID 1159525; calls by dose curve; also: nearly all actives have a fitted effect of over 55% in size). In a few lines: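 Same-well cytotoxicity counter screen of the Tox21 10K library in ME-180 cells. The readout is ATP-dependent luminescence after 5 h compound treatment. Data are normalised to DMSO and tetra n-octyl ammonium bromide controls.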

Test [9] in a line: qHTS assay to identify small molecule agonists of the AP-1 signaling pathway (AID 1159526; calls by dose curve; also: potency is read from the fitted curve at half-maximal effect).
The target of test [10] is Retinoic acid receptor RXR-alpha (Homo sapiens) (UniProt P19793). The experiment in a line: qHTS assay to identify small molecule agonists of the RXR signaling pathway (AID 1159527; calls by dose curve; also: nearly all actives have a fitted effect of over 35% in size; also: potency is read from the fitted curve at half-maximal effect). In a few lines: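 16 hr incubation of compound-treated RXR-alpha-UAS-bla HEK 293T cells (2% charcoal-stripped FBS, 37 C) preceded a 2 hr room-temperature LiveBLAzer FRET substrate step and blue/green fluorescence measurement.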

Test [11] in a line: qHTS assay to identify small molecule agonists of the RXR signaling pathway - cell viability counter screen (AID 1159529). Summed up: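 In this parallel viability measure, GeneBLAzer RXR-alpha HEK 293T cells (2% charcoal-stripped FBS) were given a 5 hr preincubation, treated with compounds 16 hr at 37 C, and read by CellTiter-Glo luminescence.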
A short description of test [12]: qHTS assay to identify small molecule antagonists of the retinoid acid receptor (RAR) signaling pathway - cell viability counter screen (AID 1159551). Also: nearly all actives have a fitted effect of over 35% in size. Summed up:
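Cells (C3RL4) are plated, incubated overnight, dosed with compound in DMSO, then given retinol at 1 uM final. After 6 h at 37 C, CellTiter-Glo is added and luminescence read following 30 min at room temperature.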

Test [13] is described as follows: qHTS assay to identify small molecule agonists of the NFkB signaling pathway (AID 1159509; active = well fitted curve in the direction sought with a large enough effect in the signal ratio in the repeat runs, not every such curve was filed as active; the % refers to the signal ratio; also: series mostly up to about 61 µM). Summed up: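 Pathway activation was measured in ME-180 cells stably expressing beta-lactamase under NF-kB response element control. Substrate cleavage was read as the 460/530 nm emission shift after 5 hr compound incubation.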
Test [14] can be described thus: qHTS assay to identify small molecule antagonists of the retinoic acid receptor (RAR) signaling pathway (AID 1159552; also: nearly all actives have a fitted effect of over 50% in size). Summed up:
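C3RL4 RARE-luc cells, overnight plating; retinol 1 uM final added right after compound; 6 hr 37 C; luciferase read at 30 min RT.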

A short description of test [15]: qHTS assay to identify small molecule agonists of the retinoic acid receptor (RAR) signaling pathway (AID 1159553). Also: potency is read from the fitted curve at half-maximal effect. In a few lines: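 Seed C3RL4 reporter cells at 1,000 per well and incubate overnight at 37 C. Add compounds in DMSO, incubate 6 hr. Add luciferase reagent, wait 30 min at room temperature, read luminescence.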
A short description of test [16]: qHTS assay to identify small molecule antagonists of the estrogen related receptor (ERR) signaling pathway - cell viability counter screen (AID 1224818). Also: series mostly up to about 46 µM. In a few lines:
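ERR cells, 2,000/well; 6 h settle at 37 C/5% CO2; compound pin transfer (DMSO); 17.5 h at 37 C; CellTiter-Fluor, 30 min, fluorescence read.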

Test [17] in a line: qHTS assay to identify small molecule antagonists of the estrogen related receptor signaling pathway with the pleiotropic PPARgamma coactivator (PGC) cell viability counter screen (AID 1224822;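 also: series mostly up to about 46 µM; viability read after 17.5 h compound exposure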). Summed up:
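Multiplexed viability counter screen run in PGC/ERR cells treated with compounds for 17.5 h at 37 C; live-cell protease signal measured by CellTiter-Fluor fluorescence.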

Molecules are shown by their SMILES. “And” between values parts separate entries of the source, which are not always exact repeats. Identical values can stand only once. Inconclusive results are not listed. Some structures have more than one record in an assay (separate samples or runs), and their calls can disagree. The source made the active and inactive calls. Unless noted, calls follow the shape of the dose curve; as a rule, active = well fitted curve in the direction sought with a large enough effect in the repeat runs; inconclusive = weak or mixed curves; inactive = no such curve, though single readings can be large; an effect the other way counts as inactive or inconclusive.

Sequence of Retinoic acid receptor RXR-alpha (Homo sapiens) (P19793 whole entry, looked up): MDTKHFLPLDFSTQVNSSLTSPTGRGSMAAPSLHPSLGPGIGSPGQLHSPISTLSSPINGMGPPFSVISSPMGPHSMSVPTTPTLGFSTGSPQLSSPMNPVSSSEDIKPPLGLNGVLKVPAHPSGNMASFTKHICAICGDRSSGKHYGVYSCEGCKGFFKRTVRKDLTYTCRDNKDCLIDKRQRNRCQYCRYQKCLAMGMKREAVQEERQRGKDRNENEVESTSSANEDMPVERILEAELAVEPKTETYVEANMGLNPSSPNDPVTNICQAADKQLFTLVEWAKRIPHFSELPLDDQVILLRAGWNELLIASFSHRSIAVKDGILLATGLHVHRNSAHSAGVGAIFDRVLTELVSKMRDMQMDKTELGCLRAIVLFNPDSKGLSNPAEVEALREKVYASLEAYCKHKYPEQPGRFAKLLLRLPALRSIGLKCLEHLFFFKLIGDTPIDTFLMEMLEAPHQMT

With `CC(=O)/C=C/C1=C(C)CCCC1(C)C`, the Potency result in [1], in [5], in [7], in test [9], in test [10] and in test [11] was “inactive” throughout. Further, the outcome in [2], in [3], in test [4], in test [6], in test [8] and in [12] was inactive.
With `CCCCCCCCOc1ccc(C(=O)c2ccccc2)c(O)c1`, the Potency entry in test [1] is “inactive and 49 µM (active)”. Besides, the compound was classed as inactive in test [2], in [13], in [3], in [4], in test [6] and in test [8]. For the same compound, the Potency result in test [5], in test [7], in test [9], in [10], in [11] and in test [14] was “inactive” each time. In addition, the Potency result in test [15] is “inactive”.
For `CC(C)(C)CC(C)(C)c1ccc(O)c(-n2nc3ccccc3n2)c1`, the Potency entry in test [1], in [5], in test [9], in test [14] and in test [15] was “inactive” in each case. For the same compound, the compound was called inactive in test [2], in [13], in test [3], in test [4], in test [6] and in test [8]. Besides, the Potency in test [7] was 49.2 µM (active) and inactive.
`COC(=O)C1CCC(C(=O)OC)CC1` (stereo not drawn): the Potency entry in test [1], in test [5], in test [7], in test [9], in test [10] and in test [11] was “inactive” in each case. The Potency entry in test [14] and in test [15] was “inactive” each time. Besides, the call in test [2], in test [13], in [3], in test [4], in test [6] and in test [8] was inactive.
As for `COc1cc(O)c(C(=O)c2ccccc2)cc1S(=O)(=O)O`, the Potency result in test [1], in test [5], in test [7], in test [9], in test [10] and in test [11] was “inactive” each time. For the same compound, the Potency entry in test [14] and in test [15] was “inactive” each time. Also, the call in test [2], in test [13], in [3], in test [4], in [6] and in test [8] was inactive.
As for `COCCOCCOC`, the Potency result in [1], in test [5], in [7], in test [9], in test [10] and in test [11] was “inactive” each time. Further, the Potency entry in [14] and in [15] was “inactive” in each case. For the same compound, the compound was called inactive in [2], in [13], in test [3], in [4], in test [6] and in test [8].
On to `O=c1c(-c2ccc(O)cc2)coc2cc(O)cc(O)c12`, for which the Potency result in test [1], in test [5], in [7], in [9], in test [11] and in [14] was “inactive” in each case. For the same compound, the result in test [2], in test [13], in test [3], in [4], in test [6] and in test [8] was inactive. Besides, the outcome in test [16] and in test [17] was inactive. The Potency in [15] was 1.9 µM (active) and 1.37 µM (active) and 2.37 µM (active).
Consider `COc1cc2c(c(OC)c1OC)-c1ccc(OC)c(=O)cc1[C@@H](NC(C)=O)CC2`, for which the Potency entry in test [1], in test [5], in test [14] and in test [15] was “inactive” in each case. The compound was called inactive in test [2], in test [13], in test [3], in test [6], in test [8] and in [12]. The call in test [16] and in test [17] was inactive. Moreover, the Potency in [7] was 538 nM (active) and 686 nM (active) and 37.6 nM (active); in test [9], 172 nM (active).
Consider `COC(=O)c1ccc(O)cc1`, for which the Potency result in [1], in test [5], in test [9], in test [11], in [14] and in test [15] was “inactive” throughout. Besides, the result in [2], in test [13], in test [3], in [4], in test [6] and in [8] was inactive. The result in test [12] was inactive. The Potency result in test [10] is “inactive and 6.16 µM (active)”.
As to `O=[N+]([O-])c1ccc(O)cc1`, the Potency entry in test [1], in test [5], in test [9], in [10], in [11] and in test [14] was “inactive” in each case. Further, the Potency result in test [15] was “inactive”. For the same compound, the result in test [2], in test [13], in test [3], in test [4], in test [6] and in test [8] was inactive.
Consider `Cc1ccc(O)c(-n2nc3ccccc3n2)c1`, for which the Potency entry in test [1], in [5], in test [7], in [9], in test [10] and in test [11] was “inactive” throughout. In addition, the Potency result in [14] is “inactive”. Further, the outcome in test [2], in test [13], in test [3], in test [4], in test [6] and in test [8] was inactive. For the same compound, in test [15], the Potency was 1.52 µM (active) and 1.93 µM (active) and 2.98 µM (active).
`CN(C)Cc1cc(CN(C)C)c(O)c(CN(C)C)c1`: the Potency result in test [1], in test [5], in [7], in [9], in [10] and in [11] was “inactive” throughout. The Potency result in [14] and in test [15] was “inactive” each time. The call in [2], in test [13], in test [3], in test [4], in [6] and in test [8] was inactive.
For `CCCCCCCCCCCCCCCCCC(=O)OCC(O)CO` (stereo not drawn), the Potency entry in test [1], in [5], in [7], in test [9], in test [10] and in [11] was “inactive” in each case. The Potency result in test [14] and in test [15] was “inactive” throughout. Also, the compound was called inactive in test [2], in test [13], in [3], in [4], in [6] and in test [8].
Regarding `CC(=O)OC/C=C(C)/C=C/C=C(C)/C=C/C1=C(C)CCCC1(C)C`, the Potency result in test [1], in test [5], in test [7], in [9] and in [11] was “inactive” throughout. Besides, the outcome in test [2], in test [13], in test [3], in [4], in test [6] and in test [8] was inactive. Also, in test [12], the compound was classed as inactive.
Regarding `Cc1cccc(Nc2cc(Cl)nc(SCC(=O)O)n2)c1C`, the Potency result in [1], in [5], in [7], in test [9], in test [11] and in test [14] was “inactive” each time. Besides, the Potency entry in [15] was “inactive”. The call in test [2], in test [13], in test [3], in [4], in test [6] and in test [8] was inactive.
